AMA1-RON2 inh: disrupts binding of P. falciparum AMA1 to RON2; AlphaScreen AMA1-biotinylated RON2 peptide binding; Potency, µM (series often up to 58.2 µM), actives largely listed as inhibitors; hit rate 0.2% among 360,000; further: nearly all actives have a fitted effect of over 45% in size
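AMA1 (3D7) with his tag at 25 nM final met compounds first, then biotinylated RON2 peptide at 25 nM; detection used donor plus acceptor beads, 10 µg/mL apiece, read by AlphaScreen after 30 min at room temperature.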
CHX counter: counter-screen hit for Shiga toxin inhibitors, cycloheximide; cell reporter, cycloheximide protein synthesis inhibition counterscreen; max response, %; hit rate 12% among 300,000; in the data active means max response mostly above about 13%, no sharp cut-off; inactive means mostly below about 14%; further: read at 38.3 µM for the half of the compounds with a filed dose
Pf growth 48h: P. falciparum growth inhibition at 48 hours (one generation) | P. falciparum luciferase growth in erythrocytes, 48 h | Potency, µM (titrated, usually from 28.7 µM), usual class: inhibitors | hit rate 5.9% among 310,000
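Read-out is firefly luciferase luminescence from an integrated reporter in P. falciparum, so falling signal marks reduced parasite growth. Infected erythrocytes were at 2% hematocrit and 0.1% parasitemia (final) in Albumax-supplemented RPMI 1640.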
Shiga inhibitor: Shiga toxin inhibition; Vero cells, Shiga toxin protein synthesis inhibition reporter; hit rate 9.2% among 290,000; inhibition, % at 38.7 µM; AID 2315; in the data active means inhibition mostly above about 28%, no sharp cut-off; inactive means mostly below about 43%
HCV inh: blocks hepatitis C virus; Potency, µM (top dose mostly 41.8 µM), most hits filed as inhibitors; hit rate 3.4% among 340,000; Huh7.5.1 HCVcc-Cre infection, luciferase reporter, 44 h
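Infectious HCVcc-Cre (~0.5 moi) was added to cells just after compound, with cells seeded 4 h earlier at 1,000 per well. Luciferase activity after 44 h culture reported infection; substrate was incubated 15 min at room temperature before reading.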
Pf growth 96h: P. falciparum growth inhibition at 96 hour, primary screen for plastid delayed-death inhibitors; Potency, µM (top dose mostly 28.7 µM), actives largely listed as inhibitors; P. falciparum luciferase reporter growth, 96 h; AID 504834; hit rate 6.9% among 320,000
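Two-generation exposure (96 h) targets delayed-death phenotype. Reporter parasites carrying integrated firefly luciferase, in red cells at 2% hematocrit and 0.05% parasitemia final, kept at 37 C, 5% CO2; luminescence loss indicates inhibition.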
Large screens that a line does not name were inactive. Sampled rows, rich in hits. Any-hit rate of the full collection: about 21%. Unless noted, the call rests on the fitted dose curve; in most records, active means well fitted curve in the direction sought with a large enough effect; inconclusive means small, poorly fitted or top-dose-only effect, or another doubt; inactive means no such curve, though single readings can be large; an effect the other way counts as inactive or inconclusive.

O=C1CCCCC2CCCCN12 (centres undefined)	none (no result: AMA1-RON2 inh, Pf growth 48h, HCV inh, Pf growth 96h)
C[C@@H]1CCC2[C@](C)(CO)[C@@H](O)CC[C@]2(C)[C@@]12C[C@](CO)(CC(=O)O)CO2 (some centres undefined)	none
Cc1cc(C(=O)Nc2c(C)nn(Cc3ccccc3Cl)c2C)no1	Pf growth 48h 2.6µM
COc1cc(/C=C2\SC(=S)N(NC(=O)c3ccncc3)C2=O)ccc1O	none
CC1=C(C(=O)N2CCCCCC2)CC(CC(=O)NC2CC2)C(=O)N1Cc1ccccc1 (centres undefined)	none (no result: CHX counter, Pf growth 48h, Shiga inhibitor, HCV inh, Pf growth 96h)
Cc1cccc(C)c1OCc1cc(C(=O)N2CCC(c3ccncc3)CC2)no1	CHX counter 37, Shiga inhibitor 58, HCV inh 7.9µM
CC1Cc2ccccc2N1C(=O)COc1ccc2c(c1)OCO2 (centres undefined)	CHX counter 34, Shiga inhibitor 74
CC(=O)c1ccc(NC(=O)c2ccc(COc3ccccc3[N+](=O)[O-])o2)cc1	none
COc1ccc(NC(=S)N/N=C/c2ccc(F)c(F)c2)cc1	CHX counter 20, Shiga inhibitor 41
CCN(CC)c1ccc(NC(=O)Nc2cccc(C(C)=O)c2)cc1	Shiga inhibitor 46, HCV inh inconclusive, Pf growth 96h inconclusive
c1ccc(-c2nc3ccccc3[nH]2)nc1	CHX counter 72, Shiga inhibitor 117
CCOC(=O)C1=C(C)N=C2SC=C(C)N2C1c1ccc(OC)cc1 (centres undefined)	HCV inh inconclusive
O=S(=O)(Nc1nc2ccccc2nc1-[n+]1cccc(N=C([O-])c2ccc(Cl)cc2)c1)c1ccccc1	Pf growth 48h inconclusive, Pf growth 96h 8.3µM
COc1cc(OC)c2c(c1C(CCN1CCCC(C)C1)c1ccc(N(C)C)cc1)OC(=O)CC2c1ccc(N(C)C)cc1 (centres undefined)	none (no result: AMA1-RON2 inh, Pf growth 48h, HCV inh, Pf growth 96h)
Cc1ccccc1CNC(=O)CCc1ccccc1	CHX counter 18, Pf growth 96h inconclusive
Cc1ccc2nc(/N=C(\N)NC(=O)NC3CCCCC3)nc(C)c2c1	Pf growth 48h inconclusive, HCV inh 11.2µM, Pf growth 96h inconclusive
O=C(CCN1C(=O)S/C(=C\c2ccccc2)C1=O)NC1CCS(=O)(=O)C1 (centres undefined)	Pf growth 96h 11.7µM
O=C(CC1S/C(=N\S(=O)(=O)c2ccc(F)cc2)N(c2ccccc2)C1=O)Nc1ccccc1 (centres undefined)	none
COc1ccc(OCc2nnc(SCC(=O)Nc3nnc(C4CC4)s3)n2C)cc1	none
CCOc1ccccc1N(CC)C(=O)c1ccc2c(=O)n3c(nc2c1)CCCCC3	Pf growth 48h inconclusive, Pf growth 96h 12µM
COc1ccc(C(=O)O)cc1S(=O)(=O)Nc1cccc(C(F)(F)F)c1	none
Cc1ccc(C23CC4CC(CC(NC(=O)NCCN(C)C)(C4)C2)C3)cc1	HCV inh inconclusive, Pf growth 96h inconclusive (no result: Pf growth 48h)
CN1CCC(=O)N(CCSc2ccccc2)CC1	CHX counter 42.7, Shiga inhibitor 48.7
CC(C)Cn1c(C23CC4CC(CC(C4)C2)C3)n[nH]c1=S	Pf growth 48h inconclusive
CCCCc1ccc(NC2=NCC(=O)N2CCc2ccccc2)cc1	Pf growth 48h inconclusive, HCV inh inconclusive, Pf growth 96h inconclusive
O=C(Nc1ccccc1)Nc1ccc(Oc2cccnc2)nc1	CHX counter 41.8, Shiga inhibitor 39.3
O=C(CCOc1ccccc1)Nc1ccccc1[N+](=O)[O-]	CHX counter 27
Cc1csc(NC(=O)Cc2c(F)cccc2Cl)n1	CHX counter 35 (no result: Shiga inhibitor)
CC1Cc2ccccc2N1C(=O)COC(=O)Cc1ccc(F)cc1 (centres undefined)	none (no result: CHX counter, Shiga inhibitor)
CCN(CC)S(=O)(=O)c1ccc(NC(=O)CN(c2ccc(OC)cc2OC)S(C)(=O)=O)cc1	Pf growth 48h 9.28µM
O=c1[nH]c(-c2ccccn2)nc(C(F)(F)F)c1Br	Pf growth 48h 5.9µM, Pf growth 96h 7.4µM
O=C(Nc1ccccc1C(=O)N1CCOCC1)C1CCCO1 (centres undefined)	none (no result: Pf growth 96h)
Cc1cc(C)c(NC(=O)COC(=O)c2cccc3c2C(=O)c2ccccc2C3=O)c(C)c1	HCV inh inconclusive, Pf growth 96h inconclusive
CC(C)(C)c1ccc(C(=O)NNC(=S)NCC2CCCO2)cc1 (centres undefined)	none
Fc1ccc(/C=N/NC(=S)NCCc2ccccc2)cc1F	none
C1CCCCCC(NCCN2CCNCC2)CCCCC1	Pf growth 48h inconclusive, HCV inh 1.3µM, Pf growth 96h inconclusive
CCN1CCN(c2ccc(NC(=O)c3cccc(S(=O)(=O)N4CCCC4)c3)cc2)CC1	none (no result: CHX counter, Pf growth 48h, Shiga inhibitor, Pf growth 96h)
C=C1[C@@H]2CC[C@H](C2)C1(C)C	none (no result: AMA1-RON2 inh, HCV inh)
CC(=O)NCCNc1nc2cc(-c3cnn(CCC(C)C)c3)sc2c(=O)n1C	none (no result: CHX counter, Pf growth 48h, Shiga inhibitor, HCV inh, Pf growth 96h)
CCN(Cc1ccccc1)S(=O)(=O)c1ccc(S(=O)(=O)N(Cc2cccc(OC)c2)CC2CCCO2)cc1 (centres undefined)	Pf growth 96h 5.2µM (no result: Pf growth 48h)
Cc1ccc(NC(=O)CSCC(=O)N2CCN(Cc3ccc4c(c3)OCO4)CC2)cc1	Pf growth 96h inconclusive (no result: HCV inh)
CCc1ccc(NC(=O)c2cc(CC(C)C)on2)cc1	CHX counter 33, Shiga inhibitor 39, Pf growth 96h inconclusive
CCC(=O)N(Cc1cccs1)C1CCOC(C)(C)C1 (centres undefined)	Pf growth 48h inconclusive
COc1ccc(C(=O)c2oc3ccc(OC)cc3c2NC(C)=O)cc1	HCV inh inconclusive
O=C(N/N=C/c1cccc(O)c1)c1ccccc1O	CHX counter 49.4, Shiga inhibitor 68.3
CCOC(=O)N1CCN(C(=O)CS(=O)Cc2nc(-c3ccc(OC)c(OC)c3)oc2C)CC1 (centres undefined)	Pf growth 96h inconclusive
COc1cc2c(cc1NC(=S)NC(=O)/C=C/c1ccc(OC)c(OC)c1)oc1ccccc12	none
CCCn1nc(NC(=O)c2ccco2)c2cc3cc(C)ccc3nc21	Pf growth 48h inconclusive, HCV inh 13µM
O=c1[nH]c(-c2ccccn2)nc2ccccc12	CHX counter 44, HCV inh inconclusive, Pf growth 96h inconclusive
CCC(=O)NCCc1nc2cc(NC(=O)c3ccc(F)cc3)ccc2n1C	CHX counter 43, Shiga inhibitor 89
COc1ccc(OC2C(=O)N(Cc3ccc(F)cc3)C2c2cc(OC)c(OC)c(OC)c2)cc1 (centres undefined)	Pf growth 48h 3.7µM
CC1CC(C)CN(S(=O)(=O)c2ccc3oc(=O)ccc3c2)C1 (centres undefined)	none
O=C(Nc1cccnc1)C1CC(=O)N(c2ccc(F)cc2)C1 (centres undefined)	none
CCC(C)C(NC(=O)C(Cc1ccc(O)cc1)NC(=O)OCc1ccccc1)C(=O)OC (centres undefined)	none (no result: CHX counter, Pf growth 48h, Shiga inhibitor, HCV inh, Pf growth 96h)
O=C(NCc1ccccc1)Nc1cccn(Cc2ccc(F)cc2)c1=O	HCV inh inconclusive
Cc1ccc(CN(C)C(=O)C2CCN(C(=O)Nc3ccccc3)CC2)o1	none (no result: CHX counter, Shiga inhibitor)
Cc1ccc(NC(=O)c2cc(S(=O)(=O)NCCC3=CCCCC3)ccc2F)cc1F	Pf growth 48h inconclusive, HCV inh 4.47µM, Pf growth 96h inconclusive
